{
  "source": "the supplement of paper PMC10042075",
  "note": "Counter-ions that a name gives are not always drawn. ± gives the standard deviation of the averaged measurements.",
  "data": [
    {"system": "LASCPC-01", "assay": "cell viability relative to DMSO control (fraction); higher = less growth inhibition (more viable cells)", "conditions": "2 µM; 72 h", "experimental": "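High-throughput single-dose screen in the LASCPC-01 NEPC cell line in 384-well plates. Cells were treated with each compound at 2 µM for 72 h, and viability was read by CellTiter-Glo luminescence. Values are normalised to the DMSO control (compound/DMSO) from three replicates; only the 5-HT-related subset of the 7315-compound library is given.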", "values": [
      {"molecule": "Cc1nc2ccccn2c(=O)c1CCN1CCC(C(=O)c2ccc(F)cc2)CC1", "note": "[Pirenperone]", "cell viability": 0.645},
      {"molecule": "CCOc1cc(N)c(Cl)cc1C(=O)NCC1CN(Cc2ccc(F)cc2)CCO1", "note": "(stereo not given) [Mosapride Citrate]", "cell viability": 0.912},
      {"molecule": "O=S(=O)(c1ccccc1)c1cnc2c(N3CCNCC3)cccc2c1", "cell viability": 0.879},
      {"molecule": "CNc1nn2c(C)c(N(C)C)c(C)nc2c1S(=O)(=O)c1ccccc1", "cell viability": 0.978},
      {"molecule": "CN(C)CCC[C@@]1(c2ccc(F)cc2)OCc2cc(C#N)ccc21", "note": "[Escitalopram Oxalate]", "cell viability": 0.982},
      {"molecule": "NCCCCCNCC12CC3CC(CC(C3)C1)C2", "note": "[IEM 1754 dihydrobroMide]", "cell viability": 0.808},
      {"molecule": "COc1ccc2cccc(CCNC(C)=O)c2c1", "note": "[Agomelatine]", "cell viability": 1.07},
      {"molecule": "N#Cc1cc(CN2CCC(Nc3ncnc4sc(Cl)cc34)CC2)ccc1F", "cell viability": 0.875},
      {"molecule": "CN(C)CC(c1ccc(O)cc1)C1(O)CCCCC1", "note": "(stereo not given) [Desvenlafaxine]", "cell viability": 1},
      {"molecule": "CN(C)C(=O)N[C@H]1CC[C@H](CCN2CCN(c3cccc(Cl)c3Cl)CC2)CC1", "note": "[Cariprazine]", "cell viability": 0.892},
      {"molecule": "CSc1ccc2c(c1)C(N1CCN(C)CC1)Cc1ccccc1S2", "note": "(stereo not given) [Methiothepin mesylate]", "cell viability": 1.03},
      {"molecule": "NCCc1c[nH]cn1", "note": "[Histamine]", "cell viability": 1.07},
      {"molecule": "O=C1Cc2cc(CCN3CCN(c4nsc5ccccc45)CC3)c(Cl)cc2N1", "note": "[Ziprasidone]", "cell viability": 0.987},
      {"molecule": "CN1C2CCCC1CC(NC(=O)c1nn(C)c3ccccc13)C2", "note": "(stereo not given) [Granisetron hydrochloride]", "cell viability": 0.955},
      {"molecule": "O=c1n(CCCN2CCN(c3cccc(Cl)c3)CC2)nc2ccccn12", "note": "[Trazodone hydrochloride]", "cell viability": 1.04},
      {"molecule": "C=C1C(=O)O[C@H]2[C@H]1CC/C(C)=C/CC[C@@]1(C)O[C@@H]21", "note": "[Parthenolide]", "cell viability": 0.323},
      {"molecule": "CC(CN(C)C)CN1c2ccccc2CCc2ccccc21", "note": "(stereo not given) [Trimipramine maleate]", "cell viability": 1.01},
      {"molecule": "CN1CC2c3ccccc3Oc3ccc(Cl)cc3C2C1", "note": "(stereo not given) [Asenapine Maleate]", "cell viability": 1.1},
      {"molecule": "O=C1[C@@H]2[C@H]3CC[C@H](C3)[C@@H]2C(=O)N1CCCCN1CCN(c2ncccn2)CC1", "note": "[Tandospirone citrate]", "cell viability": 0.477},
      {"molecule": "Nc1ccc2c(C(F)(F)F)cc(=O)oc2c1", "note": "[7-Amino-4-(trifluoromethyl)coumarin]", "cell viability": 0.894},
      {"molecule": "COc1ccccc1N1CCN(CCCNc2cc(=O)n(C)c(=O)n2C)CC1", "note": "[Urapidil HCl]", "cell viability": 0.425},
      {"molecule": "O=C1CC2(CCCC2)CC(=O)N1CCCCN1CCN(c2ncccn2)CC1", "note": "[Buspirone HCl]", "cell viability": 1.02},
      {"molecule": "Cc1nc2sccn2c(=O)c1CCN1CCC(=C(c2ccc(F)cc2)c2ccc(F)cc2)CC1", "note": "[Ritanserin]", "cell viability": 0.989},
      {"molecule": "O=C(O[C@@H]1C[C@@H]2C[C@H]3C[C@H](C1)N2CC3=O)c1c[nH]c2ccccc12", "note": "[Dolasetron]", "cell viability": 1.15},
      {"molecule": "COc1cccc([C@H](O)C2CCN(CCc3ccc(F)cc3)CC2)c1OC", "note": "[Volinanserin]", "cell viability": 1.06},
      {"molecule": "O=c1[nH]c2ccccc2n1CCN1CCN(c2cccc(C(F)(F)F)c2)CC1", "note": "[Flibanserin]", "cell viability": 1.02},
      {"molecule": "O=C1NCCN1CCN1CCC(c2cn(-c3ccc(F)cc3)c3ccc(Cl)cc23)CC1", "note": "[Sertindole]", "cell viability": 0.499},
      {"molecule": "O=C1CCc2ccc(OCCCCN3CCN(c4cccc(Cl)c4Cl)CC3)cc2N1", "note": "[Aripiprazole]", "cell viability": 1.05},
      {"molecule": "Cc1cc2c(cc1Cl)N(C(=O)Nc1cccc3ncccc13)CC2", "cell viability": 0.693},
      {"molecule": "CC1(C)C(=O)N(CCN2CCC(C(=O)c3ccc(F)cc3)CC2)c2ccccc21", "note": "[LY-310,762 hydrochloride]", "cell viability": 0.89},
      {"molecule": "O=C(c1ccc(F)cc1)C1CCN(CCn2c(=O)[nH]c3ccccc3c2=O)CC1", "note": "[Ketanserin]", "cell viability": 0.968},
      {"molecule": "CCc1nn(CCCN2CCN(c3cccc(Cl)c3)CC2)c(=O)n1CCOc1ccccc1", "note": "[Nefazodone hydrochloride]", "cell viability": 1.03},
      {"molecule": "CN1CCC(c2c[nH]c3ccc(NC(=O)c4ccc(F)cc4)cc23)CC1", "cell viability": 0.954},
      {"molecule": "CC(=O)c1ccc2c(c1)N(CCCN1CCC(CCO)CC1)c1ccccc1S2", "note": "[Piperacetazine]", "cell viability": 0.764},
      {"molecule": "COC(=O)[C@H]1[C@H]2C[C@@H]3c4[nH]c5cc(OC)ccc5c4CCN3C[C@H]2C[C@@H](OC(=O)c2cc(OC)c(OC)c(OC)c2)[C@@H]1OC", "note": "[Reserpine]", "cell viability": 0.918},
      {"molecule": "N#Cc1ccc2[nH]cc(CCCCN3CCN(c4ccc5oc(C(N)=O)cc5c4)CC3)c2c1", "note": "[Vilazodone HCl]", "cell viability": 0.916},
      {"molecule": "COc1ccc2cc(Br)ccc2c1", "note": "[2-Bromo-6-methoxynaphthalene]", "cell viability": 0.899},
      {"molecule": "c1ccc2c(c1)CC(N1CCN(c3cccc4c3OCCO4)CC1)C2", "cell viability": 0.835},
      {"molecule": "COCCCC/C(=N\\OCCN)c1ccc(C(F)(F)F)cc1", "note": "[Fluvoxamine maleate]", "cell viability": "1.07 ± 0.028"},
      {"molecule": "O=C1[C@@H]2[C@H]3CC[C@H](C3)[C@@H]2C(=O)N1C[C@@H]1CCCC[C@H]1CN1CCN(c2nsc3ccccc23)CC1", "note": "[Lurasidone hydrochloride]", "cell viability": 0.876}
    ]}
  ]
}
